Binding signal data for 40 sequences are collected here from paper PMC11006913.

Chain of HOXB9 (Homo sapiens, UniProt P17482 171-250, R186Q) (P17482 171-250 R186Q): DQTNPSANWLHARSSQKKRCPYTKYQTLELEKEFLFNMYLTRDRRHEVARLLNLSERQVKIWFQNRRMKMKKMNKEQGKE

The target of one experiment is HOXB9 (Homo sapiens, UniProt P17482 171-250). As to the kind of experiment: PBM; 200 nM protein, PBS. The settings on record: dsDNA, one strand shown.
Chain of HOXB9 (Homo sapiens, UniProt P17482 171-250) (P17482 171-250): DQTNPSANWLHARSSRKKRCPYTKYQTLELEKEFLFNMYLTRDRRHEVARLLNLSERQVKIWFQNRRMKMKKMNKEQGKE
Consider AATGCAAT, for which the binding signal was 10.3 upbm affinity estimate (log intensity, higher = more binding, comparable within an allelic series).
Same read-out and setting: with AAAATACC the figure was 9.6 upbm affinity estimate (log intensity, higher = more binding, comparable within an allelic series).
On to CATTACTA, for which the binding signal was 10.6 upbm affinity estimate (log intensity, higher = more binding, comparable within an allelic series).
The same measure, in the same setting: the result for TAAACTAA reads 10.3 upbm affinity estimate (log intensity, higher = more binding, comparable within an allelic series).
Same read-out and setting: with ATTACGTC the figure was 10 upbm affinity estimate (log intensity, higher = more binding, comparable within an allelic series).
As for CGTTTAAA, the binding signal is 10.2 upbm affinity estimate (log intensity, higher = more binding, comparable within an allelic series).
For AATACCAT, the binding signal was 9.98 upbm affinity estimate (log intensity, higher = more binding, comparable within an allelic series).
The same measure, in the same setting: with AAGTAATC the figure was 9.94 upbm affinity estimate (log intensity, higher = more binding, comparable within an allelic series); with AATACAAT, 10 upbm affinity estimate (log intensity, higher = more binding, comparable within an allelic series).
As for AATCAATA, the binding signal is 10.5 upbm affinity estimate (log intensity, higher = more binding, comparable within an allelic series).
Same read-out and setting: the result for ATATTTCC reads 9.97 upbm affinity estimate (log intensity, higher = more binding, comparable within an allelic series); that for ACATTACA, 10.6 upbm affinity estimate (log intensity, higher = more binding, comparable within an allelic series).
The same measure, in the same setting: the result for ATTTAATC reads 10.8 upbm affinity estimate (log intensity, higher = more binding, comparable within an allelic series); that for CATAATCG, 10.5 upbm affinity estimate (log intensity, higher = more binding, comparable within an allelic series); that for CTACTATA, 10.2 upbm affinity estimate (log intensity, higher = more binding, comparable within an allelic series).
On the same count and under the same terms, with TACTGTAA the figure was 10.2 upbm affinity estimate (log intensity, higher = more binding, comparable within an allelic series); with ATATCTTC, 10 upbm affinity estimate (log intensity, higher = more binding, comparable within an allelic series).
As for TAACTTAA, the binding signal was 10.2 upbm affinity estimate (log intensity, higher = more binding, comparable within an allelic series).
Turning to AACCCATT, the binding signal is 10.5 upbm affinity estimate (log intensity, higher = more binding, comparable within an allelic series).
Same read-out and setting: with AAATCTTA the figure was 9.84 upbm affinity estimate (log intensity, higher = more binding, comparable within an allelic series); with AAGCAATA, 10.1 upbm affinity estimate (log intensity, higher = more binding, comparable within an allelic series).
For the sequence AACATATG, the binding signal was 9.86 upbm affinity estimate (log intensity, higher = more binding, comparable within an allelic series).
Take CATTTAAA: the binding signal is 10.7 upbm affinity estimate (log intensity, higher = more binding, comparable within an allelic series).
For the sequence AATTGCTA, the binding signal is 10.7 upbm affinity estimate (log intensity, higher = more binding, comparable within an allelic series).
Turning to AAGATCAT, the binding signal was 9.78 upbm affinity estimate (log intensity, higher = more binding, comparable within an allelic series).
Take GGCGATAA: the binding signal was 10.4 upbm affinity estimate (log intensity, higher = more binding, comparable within an allelic series).
Turning to AGGCTAAT, the binding signal is 9.89 upbm affinity estimate (log intensity, higher = more binding, comparable within an allelic series).
For the sequence ATAGATAA, the binding signal is 10.4 upbm affinity estimate (log intensity, higher = more binding, comparable within an allelic series).

For a further experiment, the target named is T1, SIX6 (Homo sapiens, UniProt O95475 114-200, T139Q).
T1 sequence: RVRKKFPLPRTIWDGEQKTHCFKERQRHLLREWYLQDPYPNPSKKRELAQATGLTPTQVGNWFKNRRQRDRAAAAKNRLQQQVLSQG
Kind of experiment: PBM; 200 nM protein, PBS. The settings on record: dsDNA, one strand shown.
As for AGGTATCG, the binding signal was 11.1 upbm affinity estimate (log intensity, higher = more binding, comparable within an allelic series).
Regarding CGGATCAC, the binding signal was 11.1 upbm affinity estimate (log intensity, higher = more binding, comparable within an allelic series).
With AGATACCC, the binding signal is 11.2 upbm affinity estimate (log intensity, higher = more binding, comparable within an allelic series).
On the same count and under the same terms, the result for GATACCCA reads 11.2 upbm affinity estimate (log intensity, higher = more binding, comparable within an allelic series).

The next experiment deals with T2, NKX2-6 (Homo sapiens, UniProt A6NCS4 118-204, R150C).
T2 sequence: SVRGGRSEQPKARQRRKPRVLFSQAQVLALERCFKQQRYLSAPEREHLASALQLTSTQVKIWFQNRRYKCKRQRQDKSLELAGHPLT
Kind of experiment: PBM; 200 nM protein, PBS. Conditions: dsDNA, one strand shown.
For the sequence CAAGAGGG, the binding signal is 10.9 upbm affinity estimate (log intensity, higher = more binding, comparable within an allelic series).
Still for that read-out and setting: with GAGTCTGC the figure was 9.64 upbm affinity estimate (log intensity, higher = more binding, comparable within an allelic series); with GACCTGGC, 9.43 upbm affinity estimate (log intensity, higher = more binding, comparable within an allelic series); with ACGGGGTC, 9.58 upbm affinity estimate (log intensity, higher = more binding, comparable within an allelic series).
On the same count and under the same terms, the result for CTTGCCGC reads 9.53 upbm affinity estimate (log intensity, higher = more binding, comparable within an allelic series).
Same read-out and setting: the result for CACGCCAG reads 9.43 upbm affinity estimate (log intensity, higher = more binding, comparable within an allelic series); that for GTAAGTAC, 11.7 upbm affinity estimate (log intensity, higher = more binding, comparable within an allelic series); that for AAGAGTAG, 10.8 upbm affinity estimate (log intensity, higher = more binding, comparable within an allelic series).

The next experiment addresses HOXB9 (Homo sapiens, UniProt P17482 171-250, R186Q). Kind of experiment: PBM; 200 nM protein, PBS. Conditions: dsDNA, one strand shown.
As to AATGCAAT, the binding signal is 10.2 upbm affinity estimate (log intensity, higher = more binding, comparable within an allelic series).
AAAATACC: the binding signal was 9.45 upbm affinity estimate (log intensity, higher = more binding, comparable within an allelic series).
Still for that read-out and setting: with CATTACTA the figure was 10.5 upbm affinity estimate (log intensity, higher = more binding, comparable within an allelic series); with TAAACTAA, 10.1 upbm affinity estimate (log intensity, higher = more binding, comparable within an allelic series); with ATTACGTC, 10.2 upbm affinity estimate (log intensity, higher = more binding, comparable within an allelic series).
Turning to CGTTTAAA, the binding signal is 9.99 upbm affinity estimate (log intensity, higher = more binding, comparable within an allelic series).
In the case of AATACCAT, the binding signal is 9.96 upbm affinity estimate (log intensity, higher = more binding, comparable within an allelic series).
In the case of AAGTAATC, the binding signal is 9.94 upbm affinity estimate (log intensity, higher = more binding, comparable within an allelic series).
Same read-out and setting: with AATACAAT the figure was 9.98 upbm affinity estimate (log intensity, higher = more binding, comparable within an allelic series).
Regarding AATCAATA, the binding signal is 10.4 upbm affinity estimate (log intensity, higher = more binding, comparable within an allelic series).
ATATTTCC: the binding signal is 9.85 upbm affinity estimate (log intensity, higher = more binding, comparable within an allelic series).
On to ACATTACA, for which the binding signal is 10.5 upbm affinity estimate (log intensity, higher = more binding, comparable within an allelic series).
Same read-out and setting: with ATTTAATC the figure was 10.7 upbm affinity estimate (log intensity, higher = more binding, comparable within an allelic series).
CATAATCG: the binding signal is 10.3 upbm affinity estimate (log intensity, higher = more binding, comparable within an allelic series).
Still for that read-out and setting: the result for CTACTATA reads 10 upbm affinity estimate (log intensity, higher = more binding, comparable within an allelic series); that for TACTGTAA, 10.1 upbm affinity estimate (log intensity, higher = more binding, comparable within an allelic series); that for ATATCTTC, 9.91 upbm affinity estimate (log intensity, higher = more binding, comparable within an allelic series).
Still for that read-out and setting: the result for TAACTTAA reads 10.1 upbm affinity estimate (log intensity, higher = more binding, comparable within an allelic series); that for AACCCATT, 10.4 upbm affinity estimate (log intensity, higher = more binding, comparable within an allelic series); that for AAATCTTA, 9.77 upbm affinity estimate (log intensity, higher = more binding, comparable within an allelic series).
As to AAGCAATA, the binding signal was 10.1 upbm affinity estimate (log intensity, higher = more binding, comparable within an allelic series).
The same measure, in the same setting: with AACATATG the figure was 9.84 upbm affinity estimate (log intensity, higher = more binding, comparable within an allelic series); with CATTTAAA, 10.6 upbm affinity estimate (log intensity, higher = more binding, comparable within an allelic series); with AATTGCTA, 10.6 upbm affinity estimate (log intensity, higher = more binding, comparable within an allelic series).
AAGATCAT: the binding signal is 9.78 upbm affinity estimate (log intensity, higher = more binding, comparable within an allelic series).
For GGCGATAA, the binding signal is 10.3 upbm affinity estimate (log intensity, higher = more binding, comparable within an allelic series).
On to AGGCTAAT, for which the binding signal was 9.92 upbm affinity estimate (log intensity, higher = more binding, comparable within an allelic series).
The same measure, in the same setting: the result for ATAGATAA reads 10.4 upbm affinity estimate (log intensity, higher = more binding, comparable within an allelic series).
